The source made the active and inactive calls. Rule for the calls: active = hit-call score of the fitted dose curve at least 0.9, where 1 is the maximum; inactive = score below 0.9.
Columns and labels:
[1] = ATG_CRE_CIS: Attagene CIS-FACTORIAL HepG2 Assay for human cAMP Responsive Element (CRE) binding protein 3 (AID 2282926); details: HepG2 CRE cis-reporter, Attagene multiplexed mRNA; actives raise or lower the signal
Method in brief: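 We dosed HepG2 cells bearing multiple cis-promoter reporter units for 24 h and measured reporter mRNA by RT-PCR with capillary electrophoresis detection. Bidirectional concentration-response fitting used DMSO as negative control.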

[2] = target: CCAAT/enhancer-binding protein beta (Homo sapiens) (UniProt P17676); assay: ATG_C_EBP_CIS: Attagene CIS-FACTORIAL HepG2 Assay for human CCAAT/Enhancer Binding Protein (C/EBP) beta (AID 2282927); details: HepG2 Attagene cis-factorial transcription factor reporter; actives raise or lower the signal
Chain of CCAAT/enhancer-binding protein beta (Homo sapiens) (P17676 whole entry, looked up): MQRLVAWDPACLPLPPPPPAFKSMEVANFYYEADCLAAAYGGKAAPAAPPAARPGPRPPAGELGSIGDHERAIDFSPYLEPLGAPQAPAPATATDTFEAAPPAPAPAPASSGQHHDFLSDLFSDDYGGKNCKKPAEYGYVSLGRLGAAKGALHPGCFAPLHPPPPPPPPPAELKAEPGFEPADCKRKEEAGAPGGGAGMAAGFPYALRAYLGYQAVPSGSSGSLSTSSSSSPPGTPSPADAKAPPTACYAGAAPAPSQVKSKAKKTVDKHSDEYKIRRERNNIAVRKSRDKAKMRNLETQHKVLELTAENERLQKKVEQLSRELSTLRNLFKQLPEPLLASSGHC
Method in brief: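 HepG2, transient MRTU transfection, 24 h treatment. RT-PCR plus CE fluorescence; DMSO negative control, bidirectional fit.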

[3] = ATG_CMV_CIS: Attagene CIS-FACTORIAL HepG2 Assay for human CMV (Internal Marker) (AID 2282928); details: HepG2 CMV promoter reporter, transcription factor profiling; actives raise or lower the signal;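 note: endpoint acts as a background internal control marker rather than a target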
Method in brief: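 CMV internal-marker background readout in transiently transfected HepG2 cells bearing cis-regulated reporter units. Reporter mRNA is measured 24 h after dosing by RT-PCR and capillary electrophoresis, with bidirectional fitting against DMSO.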

[4] = ATG_DR4_LXR_CIS: Attagene CIS-FACTORIAL HepG2 Assay for human Liver X Receptor (LXR), DR4 submotif (AID 2282929); details: HepG2 Attagene DR4 cis-reporter, mRNA transcription; actives raise or lower the signal
Method in brief: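 Readout: reporter transcript fluorescence after RT-PCR and capillary electrophoresis, fitted bidirectionally against DMSO controls. Human HepG2 liver cells carried transiently transfected multiplexed reporter constructs; endogenous transcription factor activity measured 24 h post-dosing.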

[5] = target: Aryl hydrocarbon receptor (Homo sapiens) (UniProt P35869); assay: ATG_Ahr_CIS: Attagene CIS-FACTORIAL HepG2 Assay for human Aryl Hydrocarbon Receptor (Ahr) (AID 2282930); details: HepG2 AhR cis-factorial reporter transcription; actives raise or lower the signal
Chain of Aryl hydrocarbon receptor (Homo sapiens) (P35869 whole entry, looked up): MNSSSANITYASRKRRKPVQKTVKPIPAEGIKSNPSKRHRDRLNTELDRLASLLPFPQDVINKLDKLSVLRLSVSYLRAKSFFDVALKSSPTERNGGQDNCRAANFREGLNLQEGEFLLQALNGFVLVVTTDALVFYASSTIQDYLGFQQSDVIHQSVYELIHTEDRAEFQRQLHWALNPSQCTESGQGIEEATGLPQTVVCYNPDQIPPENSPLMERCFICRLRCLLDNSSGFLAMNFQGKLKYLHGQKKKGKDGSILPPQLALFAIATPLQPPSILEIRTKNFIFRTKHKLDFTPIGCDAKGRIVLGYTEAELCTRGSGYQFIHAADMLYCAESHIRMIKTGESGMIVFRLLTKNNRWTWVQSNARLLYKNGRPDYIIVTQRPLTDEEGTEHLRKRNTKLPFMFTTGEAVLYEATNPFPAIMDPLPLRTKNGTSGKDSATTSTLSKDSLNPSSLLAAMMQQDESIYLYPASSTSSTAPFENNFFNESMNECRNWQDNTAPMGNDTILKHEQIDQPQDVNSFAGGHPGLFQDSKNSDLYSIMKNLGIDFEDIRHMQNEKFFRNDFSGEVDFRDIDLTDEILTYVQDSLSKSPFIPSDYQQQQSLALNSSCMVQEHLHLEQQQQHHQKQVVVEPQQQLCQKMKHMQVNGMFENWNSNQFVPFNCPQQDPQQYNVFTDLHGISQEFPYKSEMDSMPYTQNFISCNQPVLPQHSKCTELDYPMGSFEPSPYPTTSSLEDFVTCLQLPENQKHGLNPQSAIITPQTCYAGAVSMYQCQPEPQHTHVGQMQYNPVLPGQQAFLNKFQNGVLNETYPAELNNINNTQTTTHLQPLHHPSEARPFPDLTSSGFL
Method in brief: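 Endogenous factor activity is tracked through cis-promoter reporter units transfected into HepG2 cells. Transcript levels at 24 h are read by fluorescent RT-PCR and capillary electrophoresis, with activity in either direction scored relative to DMSO.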

[6] = ATG_AP_1_CIS: Attagene CIS-FACTORIAL HepG2 Assay for human Activator Protein 1 (AP-1) (AID 2282931); details: HepG2 Attagene cis-factorial AP-1 reporter mRNA; actives raise or lower the signal
Method in brief: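 Reporter transcripts were measured 24 h after dosing by RT-PCR and capillary electrophoresis of fluorescent fragments. Cells: HepG2 carrying transfected cis-regulated reporter constructs reading endogenous factor activity. Gain or loss fitted against DMSO.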

[7] = ATG_AP_2_CIS: Attagene CIS-FACTORIAL HepG2 Assay for human Activator Protein 2 (AP-2) (AID 2282932); details: HepG2 AP-2 cis-reporter, Attagene transcription factor profiling; actives raise or lower the signal
Method in brief: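 Multiplexed mRNA reporter assay in HepG2: cis-regulated units report endogenous factor activity after 24 h treatment. Fluorescence from capillary electrophoresis of RT-PCR products gives the signal, with DMSO as baseline.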

[8] = ATG_BRE_CIS: Attagene CIS-FACTORIAL HepG2 Assay for human Bone Morphogenetic Protein (BMP) Response Element (BRE) (AID 2282933); details: HepG2 BMP response element reporter, Attagene transcription factor profiling; actives raise or lower the signal
Method in brief: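 Read-out: reporter mRNA induction quantified by RT-PCR and capillary electrophoresis after 24 h chemical exposure of transfected HepG2 cells. Endogenous factor activity on the BMP response element; gain or loss fitted against DMSO baseline.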

[9] = target: Retinoic acid receptor alpha (Homo sapiens) (UniProt P10276); assay: ATG_DR5_RAR_CIS: Attagene CIS-FACTORIAL HepG2 Assay for human Retinoic Acid Receptor Alpha (RARE), DR5 submotif (AID 2282934); details: HepG2 Attagene cis-factorial RARE DR5 reporter, mRNA; actives raise or lower the signal
Chain of Retinoic acid receptor alpha (Homo sapiens) (P10276 whole entry, looked up): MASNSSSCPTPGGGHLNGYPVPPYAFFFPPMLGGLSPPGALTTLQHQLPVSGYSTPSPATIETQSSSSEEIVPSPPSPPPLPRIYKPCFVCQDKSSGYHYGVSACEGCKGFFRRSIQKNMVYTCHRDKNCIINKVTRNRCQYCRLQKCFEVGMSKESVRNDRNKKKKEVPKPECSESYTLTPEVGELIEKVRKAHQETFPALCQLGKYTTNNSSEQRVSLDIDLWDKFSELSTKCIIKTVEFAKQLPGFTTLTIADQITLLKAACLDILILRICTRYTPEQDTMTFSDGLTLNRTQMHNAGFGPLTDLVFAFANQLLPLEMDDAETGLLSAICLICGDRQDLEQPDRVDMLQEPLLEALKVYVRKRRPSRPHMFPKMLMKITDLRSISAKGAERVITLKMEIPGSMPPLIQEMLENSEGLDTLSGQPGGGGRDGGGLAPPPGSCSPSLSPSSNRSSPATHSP
Method in brief: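 After 24 h of chemical exposure, transiently transfected HepG2 cells were lysed for total RNA; the DR5-regulated reporter transcript was quantified via RT-PCR and capillary electrophoresis, with activity fitted bidirectionally against DMSO.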

[10] = target: Transcription factor E2F1 (Homo sapiens) (UniProt Q01094); assay: ATG_E2F_CIS: Attagene CIS-FACTORIAL HepG2 Assay for human E2F Transcription Factor 1 (AID 2282935); details: HepG2 Attagene cis-reporter, E2F reporter RNA transcripts; actives raise or lower the signal
Chain of Transcription factor E2F1 (Homo sapiens) (Q01094 whole entry, looked up): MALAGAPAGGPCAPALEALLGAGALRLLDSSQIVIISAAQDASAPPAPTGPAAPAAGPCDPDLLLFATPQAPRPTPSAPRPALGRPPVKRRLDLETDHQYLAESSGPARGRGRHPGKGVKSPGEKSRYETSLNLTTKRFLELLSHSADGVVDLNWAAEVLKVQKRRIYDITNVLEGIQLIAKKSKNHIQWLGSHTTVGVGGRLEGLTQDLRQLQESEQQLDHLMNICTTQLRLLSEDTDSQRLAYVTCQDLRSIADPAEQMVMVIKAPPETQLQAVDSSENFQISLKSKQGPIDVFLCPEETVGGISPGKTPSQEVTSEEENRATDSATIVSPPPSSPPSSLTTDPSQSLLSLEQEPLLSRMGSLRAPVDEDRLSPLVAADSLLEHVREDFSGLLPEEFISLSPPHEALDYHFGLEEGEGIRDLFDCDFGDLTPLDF
Method in brief: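 Measures reporter transcript levels via RT-PCR with capillary electrophoresis detection in HepG2 cells harboring cis-regulated reporter units; 24 h post-dose; bidirectional curve fitting with DMSO as baseline.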

[11] = ATG_M_61_CIS: Attagene CIS-FACTORIAL HepG2 Assay for M61 Transcription Factor (Internal Marker) (AID 2282937); details: HepG2 Attagene CIS-FACTORIAL M61 internal marker reporter; actives raise or lower the signal
Method in brief: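 Readout: fluorescent reporter mRNA fragments resolved by capillary electrophoresis after RT-PCR. Transiently transfected human HepG2 cells carried MRTU constructs reporting endogenous TF activity; 24 h chemical exposure; gain or loss of signal fitted relative to DMSO.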

[12] = ATG_EGR_CIS: Attagene CIS-FACTORIAL HepG2 Assay for human Early Growth Response 1 (EGR1) (AID 2282938); details: HepG2 Attagene CIS-FACTORIAL EGR reporter mRNA; actives raise or lower the signal
Method in brief: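 Read-out: fluorescent reporter-mRNA fragments resolved by capillary electrophoresis after RT-PCR, 24 h post-dose in transiently transfected HepG2. Endogenous transcription-factor activity reported via cis-element-regulated reporter units; gain or loss fitted relative to DMSO.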

[13] = ATG_M_19_CIS: Attagene CIS-FACTORIAL HepG2 Assay for M19 Transcription Factor (Internal Marker) (AID 2282939); details: HepG2 Attagene CIS-FACTORIAL M19 internal marker reporter; actives raise or lower the signal
Method in brief: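 Readout: fluorescent reporter-transcript fragments by capillary electrophoresis after RT-PCR. Human HepG2 liver cells carried transfected MRTU constructs reporting endogenous transcription-factor activity; exposure 24 h. Gain or loss of signal fitted relative to DMSO.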

[14] = ATG_Ets_CIS: Attagene CIS-FACTORIAL HepG2 Assay for human Erythroblast Transformation Specific (ETS) (AID 2282941); details: HepG2 ETS cis-reporter transcription, actives raise or lower the signal
Method in brief: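 HepG2 cells transfected with multiple cis-regulated reporter units measuring endogenous ETS-driven transcription, 24 h after dosing. Reporter mRNA quantified by RT-PCR with capillary electrophoresis; bidirectional fit relative to DMSO.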

[15] = target: Hepatocyte nuclear factor 3-beta (Homo sapiens) (UniProt Q9Y261); assay: ATG_FoxA2_CIS: Attagene CIS-FACTORIAL HepG2 Assay for human Forkhead box A2 (FOXA2) (AID 2282942); details: HepG2 cis-reporter transcription factor activity, 24 h; actives raise or lower the signal
Chain of Hepatocyte nuclear factor 3-beta (Homo sapiens) (Q9Y261 whole entry, looked up): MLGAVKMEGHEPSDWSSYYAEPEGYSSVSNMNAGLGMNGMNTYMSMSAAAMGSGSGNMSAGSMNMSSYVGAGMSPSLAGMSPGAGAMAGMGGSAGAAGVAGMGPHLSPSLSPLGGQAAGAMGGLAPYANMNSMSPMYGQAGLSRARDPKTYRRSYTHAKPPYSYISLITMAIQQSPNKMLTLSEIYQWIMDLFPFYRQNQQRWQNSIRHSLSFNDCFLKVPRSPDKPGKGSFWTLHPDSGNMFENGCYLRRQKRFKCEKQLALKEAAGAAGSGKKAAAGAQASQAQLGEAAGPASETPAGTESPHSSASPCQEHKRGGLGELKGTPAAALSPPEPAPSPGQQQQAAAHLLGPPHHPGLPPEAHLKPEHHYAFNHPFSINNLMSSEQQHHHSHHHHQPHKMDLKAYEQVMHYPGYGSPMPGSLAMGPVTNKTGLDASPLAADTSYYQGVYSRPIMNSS
Method in brief: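 Readout: fluorescent reporter transcripts resolved by capillary electrophoresis after RT-PCR. Transiently transfected HepG2, 24 h compound exposure, endogenous TF activity at cis promoter elements. Gain or loss of signal fitted relative to DMSO.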

[16] = ATG_FoxO_CIS: Attagene CIS-FACTORIAL HepG2 Assay for human Forkhead box O (FoxO) (AID 2282943); details: HepG2 Attagene cis-reporter, FoxO element, mRNA; actives raise or lower the signal
Method in brief: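 Transfected HepG2 reporter cells exposed to test chemical for 24 h; reporter RNA measured by reverse transcription, PCR and fluorescent capillary electrophoresis; curves fitted for increases and decreases against DMSO.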

[17] = ATG_GATA_CIS: Attagene CIS-FACTORIAL HepG2 Assay for human GATA Binding Protein (AID 2282944); details: HepG2 GATA cis-element reporter, Attagene multiplex mRNA; actives raise or lower the signal
Method in brief: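 Read-out: fluorescent reporter mRNA fragments resolved by capillary electrophoresis after RT-PCR. Human liver HepG2 cells carried transiently transfected cis-regulated reporter constructs; chemicals incubated 24 h; gain or loss of signal fitted relative to DMSO.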

[18] = ATG_GLI_CIS: Attagene CIS-FACTORIAL HepG2 Assay for human Zinc Finger Protein GLI1 (AID 2282945); details: HepG2, Attagene cis-factorial reporter mRNA, GLI element; actives raise or lower the signal
Method in brief: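 Transiently transfected HepG2 cells report endogenous transcription factor activity via cis-element-driven reporter units. After 24 h compound exposure, reporter mRNA was measured by RT-PCR with capillary electrophoresis; bidirectional fitting against DMSO baseline.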

[19] = ATG_E_Box_CIS: Attagene CIS-FACTORIAL HepG2 Assay for human Enhancer Box (E-box) (AID 2282936); details: HepG2 E-box cis-reporter transcription, actives raise or lower the signal
Method in brief: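 First, HepG2 cells receive multiple cis-regulated reporter constructs by transient transfection. Next, chemicals are applied for 24 h. Finally, reporter mRNA is quantified via RT-PCR and capillary electrophoresis, with DMSO as baseline.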

Measured: AC50

CC1(CO)CN(c2ccccc2)NC1=O (configuration not stated)
active: [5] 9.8 µM
not listed: [19]
inactive: all other assays above

CC[C@]12CCCN3CCc4c(n(c5ccccc45)[C@@](O)(C(=O)OC)C1)[C@@H]32
not listed: [14]
inactive: all other assays above

CCN(CC)c1ccc(C(=C2C=CC(=[N+](CC)CC)C=C2)c2ccc(S(=O)(=O)O)cc2S(=O)(=O)[O-])cc1
not listed: [12] | [14] | [17] | [19]
inactive: all other assays above

O=S(=O)(O)NC1CCCCC1
inactive: all assays above

NCCNCCN
inactive: all assays above

CNC[C@H](O)c1cccc(O)c1
inactive: all assays above

C=CC(=O)OCCOCCOCC
active: [3] 48.2 µM | [12] 100 µM
not listed: [17] | [19]
inactive: all other assays above

COCCCOc1ccnc(CS(=O)c2nc3ccccc3[nH]2)c1C (configuration not stated)
active: [5] 14.7 µM
inactive: all other assays above

CCO[Si](CCCS)(OCC)OCC
inactive: all assays above

CC1(C)OC[C@@H]2O[C@@]3(C(=O)O)OC(C)(C)O[C@H]3[C@@H]2O1
inactive: all assays above

CCCCCCCCCCCCCCCC(=O)O
inactive: all assays above

O=C1CCCCCCCCCCOCCCCO1
active: [4] 74.1 µM | [8] 100 µM
not listed: [11]
inactive: all other assays above

CC1(C)C(=O)N(Br)C(=O)N1Cl
not listed: [11] | [19]
inactive: all other assays above

CC1CC(OC(=O)c2ccccc2O)CC(C)(C)C1 (configuration not stated)
active: [3] 100 µM | [6] 69.4 µM
not listed: [14] | [17] | [19]
inactive: all other assays above

Reference: PubChem BioAssay (EPA / NIEHS)
